This is an account of results in PubChem BioAssay (NCI).

Compounds without any hit were thinned out: in the full panel of roughly 83,000, 20% have a hit.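 How to read the values: 0–100, growth inhibition (40 = 60% inhibited); 0, no net growth; -100 to 0, cell death (-40 = 40% of starting cells died; -100 = all dead).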 Unmarked numbers belong to inactive results. The source made the active and inactive calls. Rule for the calls: active = growth percent below 10; inactive = the rest.

Among the test systems are DU-145 prostate; K-562 leukemia; MALME-3M melanoma; MDA-MB-231 breast; RXF 393 renal; SF-268 CNS; SF-295 CNS; SF-539 CNS; UACC-257 melanoma; M14 melanoma.
What all share (test): NCI-60 one-dose screen, 48 h (100 = growth as untreated, 0 = no growth, -100 = all killed)
Holding throughout (settings): 10 µM unless noted

For `Nc1nc(N)nc(N2CCCCC2)n1`, the growth is 107% in the assay on DU-145 prostate; 105% in the assay with K-562 leukemia; 96.3% with MALME-3M melanoma; 96.5% in the assay with MDA-MB-231 breast; 105% with RXF 393 renal; 107% in the assay with SF-268 CNS. The growth in the assay with SF-295 CNS is 113%; in the assay on SF-539 CNS it was 97.6%; in the assay on UACC-257 melanoma, 101%; in the assay on M14 melanoma, 111%.

`O=C(O)Cc1ccccn1`: the growth in the assay with DU-145 prostate was 111%; with K-562 leukemia, 108%; in the assay on MALME-3M melanoma, 85.7%; with MDA-MB-231 breast it was 116%; in the assay with RXF 393 renal it was 133%; in the assay on SF-268 CNS, 100%. The growth in the assay on SF-295 CNS was 114%; in the assay on SF-539 CNS, 109%; with UACC-257 melanoma it was 98.6%; in the assay on M14 melanoma, 112%.

For `Cc1c(-c2ccc(C3CCCCC3)cc2)nc2ccc(F)cc2c1C(=O)O`, the growth was 39.3% in the assay on DU-145 prostate; 22.9% with K-562 leukemia; 62.1% in the assay on MALME-3M melanoma; 62.7% in the assay on MDA-MB-231 breast; 74.1% with RXF 393 renal; 42.8% with SF-268 CNS. Further, the growth in the assay with SF-295 CNS is 2.98% (active); in the assay with SF-539 CNS, 37.1%; with UACC-257 melanoma, 65.2%; in the assay with M14 melanoma it was 47.9%.

As to `CCOc1ccccc1NC(=O)CCl`, the growth in the assay with DU-145 prostate is 105%; with K-562 leukemia it was 86.8%; with MALME-3M melanoma, 92.2%; with MDA-MB-231 breast, 83.8%; with RXF 393 renal it was 93.9%; in the assay with SF-268 CNS it was 91.7%. Also, the growth with SF-295 CNS is 87.4%; in the assay on SF-539 CNS, 114%; in the assay on UACC-257 melanoma, 102%; in the assay with M14 melanoma, 79.1%.

For the compound `O=[n+]1ccn([O-])c2ccccc21`, the growth is 105% with DU-145 prostate; 109% in the assay with K-562 leukemia; 98.3% in the assay with MALME-3M melanoma; 94.6% with MDA-MB-231 breast; 89.5% with RXF 393 renal; 95.8% in the assay with SF-268 CNS. Further, the growth with SF-295 CNS was 107%; in the assay on SF-539 CNS, 99.1%; in the assay on UACC-257 melanoma, 133%; in the assay with M14 melanoma it was 96.7%.

Turning to `CCCCCCCCCCCCCC/C=C\C(CC(=O)O)C(=O)O` (stereo not drawn), the growth with DU-145 prostate was 110%; in the assay on K-562 leukemia it was 154%; in the assay on MALME-3M melanoma it was 123%; with MDA-MB-231 breast, 102%; in the assay with RXF 393 renal, 117%; in the assay with SF-268 CNS it was 103%. Moreover, the growth in the assay with SF-295 CNS was 110%; in the assay with SF-539 CNS it was 108%; with UACC-257 melanoma it was 107%; in the assay on M14 melanoma, 103%.

In the case of `C=C(OC(C)=O)c1ccccc1`, the growth with DU-145 prostate is 113%; with K-562 leukemia it was 83%; in the assay with MALME-3M melanoma it was 108%; in the assay with MDA-MB-231 breast, 103%; in the assay on RXF 393 renal, 113%; in the assay on SF-268 CNS it was 102%. In addition, the growth in the assay on SF-295 CNS was 105%; with SF-539 CNS, 108%; in the assay on UACC-257 melanoma it was 83.7%; in the assay on M14 melanoma, 97.3%.

For `CCOC(=O)c1ccc(NC(=O)Nc2nccs2)cc1`, the growth with DU-145 prostate was -26.3% (active); in the assay on K-562 leukemia it was -3.89% (active); with MALME-3M melanoma it was 39.4%; in the assay on MDA-MB-231 breast it was 8.88% (active); with RXF 393 renal it was -21.2% (active); in the assay with SF-268 CNS it was 0.081% (active). For the same compound, the growth with SF-295 CNS was 9.16% (active); in the assay with SF-539 CNS, -50.1% (active); in the assay with UACC-257 melanoma it was 45.5%; with M14 melanoma it was 4.57% (active).

Turning to `O=S(=O)(O)c1cccc2cccnc12`, the growth in the assay with DU-145 prostate was 120%; in the assay with K-562 leukemia it was 107%; in the assay on MALME-3M melanoma, 112%; in the assay on MDA-MB-231 breast, 120%; in the assay on RXF 393 renal it was 124%; in the assay on SF-268 CNS it was 95.1%. Further, the growth is 109% in the assay on SF-295 CNS, 109% in the assay on SF-539 CNS, 103% in the assay on UACC-257 melanoma and 106% with M14 melanoma.

As for `CC(=O)N(C)N=Nc1ccc(C)cc1`, the growth was 107% with DU-145 prostate; 105% in the assay on K-562 leukemia; 94.5% with MALME-3M melanoma; 102% in the assay with MDA-MB-231 breast; 122% with RXF 393 renal; 91.3% with SF-268 CNS. Also, the growth with SF-295 CNS is 101%; in the assay on SF-539 CNS, 101%; in the assay on UACC-257 melanoma it was 101%; with M14 melanoma it was 96.7%.

Consider `C1Cc2onc(-c3noc4c3CCC4)c2C1`, for which the growth in the assay with DU-145 prostate was 115%; in the assay on K-562 leukemia, 109%; in the assay on MALME-3M melanoma it was 108%; with MDA-MB-231 breast, 116%; in the assay with RXF 393 renal, 134%; in the assay on SF-268 CNS, 110%. Further, the growth was 104% in the assay on SF-295 CNS, 108% in the assay with SF-539 CNS, 110% in the assay with UACC-257 melanoma and 110% in the assay on M14 melanoma.

Consider `COc1cc(-c2ccc(NC(=O)CC(C)=O)c(OC)c2)ccc1NC(=O)CC(C)=O`, for which the growth with DU-145 prostate is 111%; in the assay with K-562 leukemia it was 98%; in the assay with MALME-3M melanoma, 97.3%; with MDA-MB-231 breast it was 101%; in the assay on RXF 393 renal it was 113%; in the assay on SF-268 CNS, 107%. The growth was 101% in the assay on SF-295 CNS, 97.6% in the assay on SF-539 CNS, 89.3% with UACC-257 melanoma and 104% with M14 melanoma.

Turning to `NC(=S)N/N=C/c1ccc(OC(=O)COc2ccc(Cl)cc2)cn1`, the growth in the assay with DU-145 prostate is 29.3%; with K-562 leukemia it was 44.1%; in the assay with MALME-3M melanoma it was 45.5%; with MDA-MB-231 breast, 66.6%; in the assay with RXF 393 renal, 67%; in the assay on SF-268 CNS, 27.8%. For the same compound, the growth in the assay with SF-295 CNS is 99.2%; in the assay on UACC-257 melanoma, 78.1%; in the assay with M14 melanoma, 17.9%.

`CSc1nsc(N)n1`: the growth is 115% in the assay with DU-145 prostate; 113% in the assay with K-562 leukemia; 93.5% in the assay on MALME-3M melanoma; 95.9% with MDA-MB-231 breast; 108% with RXF 393 renal; 104% with SF-268 CNS. The growth in the assay on SF-295 CNS is 101%; in the assay with UACC-257 melanoma it was 99.9%; in the assay on M14 melanoma, 97.6%.

On to `C=CCC(O)C=C` (stereo not drawn), for which the growth was 111% in the assay with DU-145 prostate; 91.4% in the assay on K-562 leukemia; 80.7% in the assay on MALME-3M melanoma; 108% in the assay on MDA-MB-231 breast; 107% in the assay with RXF 393 renal; 111% with SF-268 CNS. Further, the growth in the assay on SF-295 CNS is 99.6%; in the assay on SF-539 CNS, 104%; with UACC-257 melanoma it was 93.5%; in the assay with M14 melanoma, 104%.
